AmpC no deterg: blocks E. coli AmpC beta-lactamase in detergent-free assay; Potency, µM (highest dose often 57.1 µM), actives largely listed as inhibitors; 0.52% of 330,000 active; AmpC nitrocefin hydrolysis, absorbance 480 nm, 0.0001% Triton; P00811; further: nearly all actives have a fitted effect of over 20% in size
Target sequence (P00811 whole entry, looked up): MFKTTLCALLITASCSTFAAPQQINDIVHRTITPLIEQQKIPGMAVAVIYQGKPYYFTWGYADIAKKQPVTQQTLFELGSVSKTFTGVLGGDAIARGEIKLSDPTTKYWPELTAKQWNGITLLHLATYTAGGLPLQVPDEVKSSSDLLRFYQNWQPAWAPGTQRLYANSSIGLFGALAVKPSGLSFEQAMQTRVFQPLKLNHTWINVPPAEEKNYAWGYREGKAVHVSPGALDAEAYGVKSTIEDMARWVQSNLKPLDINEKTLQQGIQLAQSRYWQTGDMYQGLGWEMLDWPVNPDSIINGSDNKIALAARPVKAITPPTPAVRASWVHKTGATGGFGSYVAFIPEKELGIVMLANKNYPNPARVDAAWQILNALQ
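20 mM phosphate pH 7.0 + 0.01% (detergent screen) or 0.0001% Triton X-100; 5.3 nM AmpC reagent; cpd preinc 15 min RT; nitrocefin (800 uM stock) to start; A480 q20 s × 4 min; Activity was normalised to no-enzyme and no-compound control wells.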
FMDV antiviral: antivirals against foot and mouth disease virus. 1.2% of 410,000 active. FMDV antiviral cell-based qHTS. Potency, µM (series often up to 57.9 µM), actives largely listed as inhibitors; calls by dose curve; tested in HEK293T cells; further: read-out not given here; nearly all actives have a fitted effect of over 45% in size
AmpC detergent: AmpC beta-lactamase inhibition with detergent present; P00811; AmpC hydrolysis of nitrocefin, absorbance 480 nm, 0.01% Triton; Potency, µM (series often up to 114 µM), hits mostly inhibitors; 0.041% of 370,000 active; AID 485294; further: nearly all actives have a fitted effect of over 25% in size
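AmpC (5.3 nM in the dispensed reagent) in 20 mM phosphate pH 7.0 with 0.01% (detergent screen) or 0.0001% Triton X-100 was preincubated with compounds for 15 min at room temperature. Nitrocefin was then added from an 800 uM solution, and hydrolysis was followed at 480 nm.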
HCMV inh: human cytomegalovirus inhibition | HFF cells, HCMV-luciferase reporter, 72 h; hits give low values | activity change, negative = inhibition, % at 57.5 µM | 4.5% of 410,000 active; in the data active means activity change below about -60%; inconclusive means no clear call, values can overlap the other calls; inactive means above about -39%
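Two compound doses tested in HFFs infected with HCMV-luciferase, MOI 1 PFU/cell, 72 h at 37C. Lysate luminescence read with OneGlo; data normalized against buffer-only and 10uM Salinomycin inhibitor controls.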
HCV inh: blocks hepatitis C virus. Huh7.5.1 HCVcc-Cre infection, luciferase reporter, 44 h. Potency, µM (top dose mostly 41.8 µM), usual class: inhibitors. 3.4% of 340,000 active. AID 651820
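1,000 cells/well; 4 h culture; + compound; + HCVcc-Cre (~0.5 moi); 44 h; luciferase substrate, RT 15 min; read 15 sec.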
Numbers stand for hits; - = inactive; ? = inconclusive; . = not tested or not shown; + = active, no number; [ ] = another dose, or the depositor's remark. An excerpt weighted towards active compounds, which were near 7.3% of everything screened. Unless noted, the call rests on the fitted dose curve; in most records, active means well fitted curve in the direction sought with a large enough effect; inconclusive means small, poorly fitted or top-dose-only effect, or another doubt; inactive means no such curve, though single readings can be large; an effect the other way counts as inactive or inconclusive.

SMILES	AmpC no deterg	FMDV antiviral	AmpC detergent	HCMV inh	HCV inh
CCOC(=O)c1cc(CC)sc1NC(=O)COC(=O)C1CCC1	-	-	-	-	?
Cc1ccc(NC(=O)CN2C(=O)CCc3cc(S(=O)(=O)N4CCCCC4)ccc32)cc1N(C)C	.	-	-	-	.
O=C(CN1C(=O)NC2(CCCC2)C1=O)N1CCN(S(=O)(=O)c2ccccc2)CC1	-	-	-	-	-
COc1ccc(NC(=O)c2nc[nH]c2C(=O)N[C@@H](CC(C)C)C(=O)OC(C)(C)C)cc1	-	-	-	-78	-
CCN1C(C(=O)c2ccccc2)=C(OC(=O)c2ccc(OC)cc2)c2ccccc2S1(=O)=O	.	-	-	-68	.
O=C(CSc1nnc(CNc2ccc(F)cc2)n1CC1CCCO1)N1CCOCC1 (stereo not given)	-	-	-	-98	-
O=C(COC(=O)c1nsc(Cl)c1Cl)NC1CCCC1	-	-	-	-	-
Cc1cc(C)nc(N2CCCC(C(=O)Nc3ccc4nc(C)c(C)nc4c3)C2)n1 (stereo not given)	-	-	-	-	5.6µM
CN=c1scc(-c2ccccc2F)n1/N=C(\C)c1cccnc1	-	-	-	-	32µM
Cc1c(/C=N/NC(=O)C(NC(=O)c2ccc3c(c2)OCO3)C(C)C)c2ccccc2n1C (stereo not given)	-	-	?	-80	11µM
Cc1ccccc1S(=O)(=O)N1C[C@H]2CON(C)[C@H]2C[C@H]1c1cccc(-c2ccc(C#N)cc2)c1	.	-	.	-	?
CC1CCN(C(=O)c2[nH]cnc2C(=O)Nc2nccs2)CC1	-	-	-	-	-[8.37 µM]
Oc1ccccc1C1CC(c2cccs2)=NC(c2ccc(Cl)cc2)N1 (stereo not given)	-	-	-	-70	?
CCC1CCCCN1C(=O)COc1cc(=O)n(C)c2ccccc12 (stereo not given)	-	-	-	-	-
CCC(=O)Oc1ccc(NC(=O)CSCc2ccccc2)cc1	-	-	-	-72.8	-
CCCCNC(=O)c1nc2ccc(Br)cc2nc1-c1cccc(Br)c1	.	.	.	-	.
C=C1CCC[C@]2(C)C[C@H]3OC(=O)C(CN(Cc4ccc(OC)c(OC)c4)CC(C)O)[C@H]3CC12 (stereo not given in full)	-	?	-	-99.1	-
CCOc1ccc(NC(=O)N2CCN(c3nnc(C)c4c(C)n(-c5ccccc5)nc34)CC2)cc1	.	-	-	-	.
Cc1cccc(C)c1NC(=S)NCCSc1ccc(Cl)cc1	-	-	-	?	10µM
O=C(CN1CCN(CCN2C(=O)c3cccc4cccc(c34)C2=O)CC1)c1ccc(F)cc1	-	-	-	-	14µM
COc1cc2c(c(OC)c1OC)-c1ccc(SC)c(=O)cc1C(NC(=O)C(F)(F)F)CC2 (stereo not given)	.	?	.	-81	-
Cc1cccc(NC(=O)CSc2nc3ccccc3c(=O)n2C)c1	-	?	-	?	10µM
O=C(CCC1CCCCC1)NC1=NCCS1	-	-	-	-	-
CCCN(CCC)C(=O)Cn1c(=O)n(-c2cccc(OC)c2)c(=O)c2c3c(sc21)CCCC3	.	-	-	-	.
COc1ccc(NC(=O)CN(C)C(=O)c2cn(-c3ccccc3)nc2-c2ccc(F)cc2)cc1	-	-	-	-	11.2µM
SMILES	AmpC no deterg	FMDV antiviral	AmpC detergent	HCMV inh	HCV inh
COc1ccc(N2CCC[C@H]2/C=C/C(=O)OC(C)(C)C)cc1	.	.	.	-	.
CCN(Cc1ccccc1)C(=O)Nc1c(Cl)cccc1Cl	.	.	.	-	.
Cc1ccc(NC(=S)NCCSc2ccc(Cl)cc2)cc1	-	-	-	?	-
CCOC(=O)C1=C(CC)Nc2ccccc2N=C1NC(=O)c1cc(C)on1	-	-	-	-	-
CN(c1ccc(C(=O)NC2CCCC2)cc1)S(=O)(=O)c1ccc(Cl)cc1	-	-	-	-	-
O=C1/C(=C/c2cccnc2)Oc2cc(OS(=O)(=O)c3ccccc3)ccc21	-	?	-	.	?
Cc1ccc(NC(=O)N/C=C/c2ccco2)cc1C	-	-	-	-108	-
CC(C)Cc1ccc(CN2CCCC(NC(=O)c3ccoc3)C2)cc1 (stereo not given)	-	-	-	-	?
CCN1/C(=C/c2ccc3ccccc3[n+]2CCCS(=O)(=O)[O-])C=Cc2cc(C)ccc21	-	?	-	-	-
COc1cc([N+](=O)[O-])c2ncsc2c1	-	-	-	-	-
CC(C)Oc1ccc(C(=O)Nc2cccc(S(=O)(=O)N3CCCC3)c2)cc1	-	-	.	?	2.8µM
O=C(NCCc1ccncc1)[C@@H]1[C@@H](CO)[C@@H]2Cn3c(ccc(-c4ccccc4)c3=O)[C@@H]2N1C(=O)C1CC1	.	.	.	-	.
O=C1CC(=C(c2ccccc2)c2ccccc2)C(=O)N1CCCCN1CCN(c2cccc(Cl)c2)CC1	-	?	-	-	11µM
Cc1cccc(CS(=O)(=O)Cc2ccc(C(=O)NCc3ccc(F)cc3)o2)c1	.	-	-	-	.
Oc1ccc(Br)cc1-c1nc2cnccn2c1NC1CCCC1	-	?	-	?	11µM
COC(=O)[C@H]1[C@H](CO)[C@H]2Cn3c(cccc3=O)[C@@H]1N2CC1CCCCC1	.	.	.	-	.
C[C@H](NC(=O)c1nc[nH]c1C(=O)N[C@@H](CCCCNC(=O)OC(C)(C)C)C(=O)OC(C)(C)C)C(=O)OCc1ccccc1	-	-	-	-	-
O=C(c1ccccc1)c1ccccc1NC(=O)C1CCCN1Cc1ccccc1 (stereo not given)	-	-	-	-60	?
O=C(Nc1nc2ccccc2s1)c1ccc(OCC2CCCO2)cc1 (stereo not given)	-	-	-	-88	7.9µM
COc1ccc(N2CCN(C(=O)CSc3c4c(nc5ccc(Cl)cc35)CCCC4)CC2)cc1	.	?	-	?	.
O=C(COC(=O)Cc1c[nH]c2ccccc12)Nc1ccccc1	-	-	-	-	-
COc1ccc(NC(=O)c2cc([N+](=O)[O-])ccc2N2CCCCC2)cc1OC	-	-	.	-	25µM
O=C(/C=C/c1cccc(C(F)(F)F)c1)Nc1cccc(C(F)(F)F)c1	-	-	-	-99	?
COC(=O)C1CCCCN1Cc1ccc2c(c1)CN(Cc1cn[nH]c1-c1ccc(F)cc1)CCO2 (stereo not given)	.	-	.	.	.
CN(C)CCCNC(=O)CCC1CCCCC1	-	-	-	-107	-
SMILES	AmpC no deterg	FMDV antiviral	AmpC detergent	HCMV inh	HCV inh
COc1cc(OC)cc(C(=O)/C=C2\Sc3ccccc3N2C)c1	-	-	-	-	-
CCN(CC)c1ccc(C(=O)OCC(=O)Nc2ccccc2-c2ccccc2)cc1	-	17.8µM	-	-	8.91µM
COC(=O)c1cc(=O)nc(NN=C2c3ccccc3-c3ccccc32)s1	.	-	.	-66	.
CN(c1ccccc1)S(=O)(=O)c1cccc(NC(=O)COC(=O)C2CCCCC2)c1	3.55µM	-	-	-	-
Cc1cc(-c2nc3cc(F)ccc3s2)ccc1N	.	-	.	-	?
Cn1nnnc1Sc1ncnc2scc(-c3ccc[nH]3)c12	-	?	-	-98	.
Cc1ccc(NC(=O)CN(Cc2ccco2)Cc2ccccc2O)cc1C	-	-	-	-64	?

Screens: PubChem BioAssay, National Center for Advancing Translational Sciences (NCATS)
